The campaign covered roughly 5,500 compounds. About 2,000 (36%) were called active. Not shown: some 18% with an inconclusive outcome. This is one part of the list. Values without a mark were called inactive. Rule as the data show it: active = normalized growth mostly below about 0.91 (no sharp cut-off); inconclusive = no clear call, values can overlap the other calls; inactive = mostly above about 0.92.
Test: chemical genetic growth profiling, strain panel (AID 1159580);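 also: tested at 20 µM; growth read once vehicle control cultures reached saturation at 30 °C; 1 = growth at the plate median or of vehicle wells; lower values mean less growth of the strain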
Conditions: S. cerevisiae deletion strains, growth OD

SMILES: CCCCC/C=C\C/C=C\C/C=C\C/C=C\CCCC(=O)O
- normalized growth (locus YAL013W, strain DEP1, hits give low values): 0.987
- normalized growth (locus YAL021C, strain ccr4, hits give low values): 0.986
- normalized growth (locus YAL026C, strain drs2, hits give low values): 0.831 (active)
- normalized growth (locus YAL030W, strain snc1, hits give low values): 0.978
- normalized growth (locus YBL061C, strain skt5, hits give low values): 0.962
- normalized growth (locus YBR009C, strain hhf1, hits give low values): 0.952
- normalized growth (locus YBR021W, strain FUR4, hits give low values): 0.95
- normalized growth (locus YBR023C, strain chs3, hits give low values): 0.963
- normalized growth (locus YBR171W, strain sec66, hits give low values): 0.979
- normalized growth (locus YBR229C, strain ROT2, hits give low values): 0.994
- normalized growth (locus YBR231C, strain swc5, hits give low values): 0.975
- normalized growth (locus YBR279W, strain paf1, hits give low values): 0.976
- normalized growth (locus YCL011C, strain gbp2, hits give low values): 0.971
- normalized growth (locus YCL016C, strain dcc1, hits give low values): 0.974
- normalized growth (locus YCL029C, strain bik1, hits give low values): 0.986
- normalized growth (locus YCL061C, strain MRC1, hits give low values): 0.975
- normalized growth (locus YCL069W, strain vba3, hits give low values): 0.969
- normalized growth (locus YCR088W, strain abp1, hits give low values): 0.975
- normalized growth (locus YDL005C, strain med2, hits give low values): 0.984
- normalized growth (locus YDL035C, strain GPR1, hits give low values): 0.953
- normalized growth (locus YDL040C, strain nat1, hits give low values): 0.97
- normalized growth (locus YDL074C, strain BRE1, hits give low values): 0.916
- normalized growth (locus YDL101C, strain DUN1, hits give low values): 0.989
- normalized growth (locus YDL134C, strain PPH21, hits give low values): 0.984
- normalized growth (locus YDL185W, strain tfp1, hits give low values): 0.974
- normalized growth (locus YDL192W, strain arf1, hits give low values): 0.965
- normalized growth (locus YDR001C, strain nth1, hits give low values): 0.972
- normalized growth (locus YDR069C, strain doa4, hits give low values): 0.993
- normalized growth (locus YDR101C, strain arx1, hits give low values): 0.968
- normalized growth (locus YDR137W, strain rgp1, hits give low values): 0.846 (active)
- normalized growth (locus YDR150W, strain NUM1, hits give low values): 0.99
- normalized growth (locus YDR159W, strain sac3, hits give low values): 0.926
- normalized growth (locus YDR162C, strain NBP2, hits give low values): 0.967
- normalized growth (locus YDR195W, strain ref2): 1.01
- normalized growth (locus YDR297W, strain sur2, hits give low values): 0.972
- normalized growth (locus YDR318W, strain mcm21, hits give low values): 0.957
- normalized growth (locus YDR334W, strain swr1, hits give low values): 0.969
- normalized growth (locus YDR335W, strain msn5, hits give low values): 0.971
- normalized growth (locus YDR388W, hits give low values): 0.979
- normalized growth (locus YDR392W, strain spt3, hits give low values): 0.474 (active)
- normalized growth (locus YDR502C, strain sam2, hits give low values): 0.977
- normalized growth (locus YEL003W, strain gim4, hits give low values): 0.975
- normalized growth (locus YEL037C, strain rad23, hits give low values): 0.974
- normalized growth (locus YEL061C, strain CIN8 (second series), hits give low values): 0.966
- normalized growth (locus YEL061C, strain CIN8, hits give low values): 0.982
- normalized growth (locus YER015W, strain faa2, hits give low values): 0.973
- normalized growth (locus YER016W, strain bim1, hits give low values): 0.978
- normalized growth (locus YER110C, hits give low values): 0.976
- normalized growth (locus YER111C, strain swi4, hits give low values): 0.963
- normalized growth (locus YER155C, strain BEM2 (second series), hits give low values): 0.746 (active)
- normalized growth (locus YER155C, strain BEM2, hits give low values): 0.984
- normalized growth (locus YER167W, strain BCK2, hits give low values): 0.945
- normalized growth (locus YFR010W, strain ubp6, hits give low values): 0.974
- normalized growth (locus YGL078C, strain dbp3, hits give low values): 0.951
- normalized growth (locus YGL086W, strain mad1, hits give low values): 0.976
- normalized growth (locus YGL167C, strain pmr1, hits give low values): 0.958
- normalized growth (locus YGL173C, strain kem1, hits give low values): 0.96
- normalized growth (locus YGL227W, strain vid30, hits give low values): 0.988
- normalized growth (locus YGL240W, strain doc1, hits give low values): 0.963
- normalized growth (locus YGL248W, strain PDE1, hits give low values): 0.985
- normalized growth (locus YGL253W, strain hxk2, hits give low values): 0.974
- normalized growth (locus YGR078C, strain PAC10, hits give low values): 0.945
- normalized growth (locus YGR135W, strain pre9, hits give low values): 0.971
- normalized growth (locus YGR229C, strain SMI1, hits give low values): 0.877
- normalized growth (locus YGR252W, strain gcn5, hits give low values): 1.01
- normalized growth (locus YHR013C, strain ard1, hits give low values): 0.855
- normalized growth (locus YHR027C, strain rpn1, hits give low values): 0.981
- normalized growth (locus YHR030C, strain SLT2, hits give low values): 0.97
- normalized growth (locus YHR079C, strain IRE1 (second series), hits give low values): 0.967
- normalized growth (locus YHR094C, strain hxt1, hits give low values): 0.947
- normalized growth (locus YHR129C, strain ARP1, hits give low values): 0.992
- normalized growth (locus YHR142W, strain chs7, hits give low values): 0.931
- normalized growth (locus YHR200W, strain rpn10, hits give low values): 0.987
- normalized growth (locus YIL066C, strain RNR3, hits give low values): 0.977
- normalized growth (locus YIL073C, strain SPO22, hits give low values): 0.862
- normalized growth (locus YIR030C, strain dcg1, hits give low values): 0.985
- normalized growth (locus YJL092W, strain hpr5, hits give low values): 0.978
- normalized growth (locus YJL095W, strain BCK1 (second series), hits give low values): 0.972
- normalized growth (locus YJL095W, strain BCK1, hits give low values): 0.92
- normalized growth (locus YJL115W, strain asf1, hits give low values): 0.97
- normalized growth (locus YJL129C, strain trk1, hits give low values): 0.929
- normalized growth (locus YJL134W, strain LCB3, hits give low values): 1.02
- normalized growth (locus YJL154C, strain vps35, hits give low values): 0.979
- normalized growth (locus YJL164C, strain tpk1, hits give low values): 0.97
- normalized growth (locus YJL166W, strain qcr8, hits give low values): 0.959
- normalized growth (locus YJL168C, strain set2, hits give low values): 0.986
- normalized growth (locus YJL187C, strain SWE1 (second series), hits give low values): 0.983
- normalized growth (locus YJL187C, strain SWE1, hits give low values): 0.978

Source: PubChem BioAssay AID1159580 (chemical genetic matrix, 2015)
